Source: PubChem BioAssay (Tox21)
Records with an inconclusive call do not appear. The source made the active and inactive calls. Unless noted, the call rests on the fitted dose curve; in most records, active means well fitted curve in the direction sought with a large enough effect in the repeat runs; inconclusive means weak or mixed curves; inactive means no such curve, though single readings can be large; an effect the other way counts as inactive or inconclusive.

Experiments:
[1] = qHTS assay to test for compound auto fluorescence at 535 nm (green) in HEK293 cells (AID 720680)
[2] = qHTS assay to test for compound auto fluorescence at 460 nm (blue) in HEK293 cell free culture (AID 720681)
Procedure, shortened: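 Blue fluorescence (Ex 405/Em 460 nm, triamterene-equivalent) was read immediately after pin transfer of compound or DMSO into medium (DMEM, 10% FBS) without cells.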

[3] = qHTS assay to test for compound auto fluorescence at 535 nm (green) in HEK293 cell free culture (AID 720682)
Procedure, shortened: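 Green-channel intensity (Ex/Em 485/535 nm) was recorded from compound-treated wells containing only DMEM with 10% FBS. Fluorescein provided the equivalency standard.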

[4] = qHTS assay to test for compound auto fluorescence at 590 nm (red) in HEK293 cell free culture (AID 720683)
Procedure, shortened: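 Red-channel autofluorescence of compounds in culture medium (DMEM, 10% FBS), no cells, measured at 540/590 nm. Rose Bengal sodium is the reference fluorophore for equivalence.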

[5] = qHTS assay to test for compound auto fluorescence at 590 nm (red) in HepG2 cell free culture (AID 720684)
Procedure, shortened: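 Plate contents were MEM with 10% FBS plus test compound or DMSO, no cells. Fluorescence was recorded with 540 nm excitation and 590 nm emission.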

[6] = qHTS assay to test for compound auto fluorescence at 460 nm (blue) in HepG2 cell free culture (AID 720685)
Procedure, shortened: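 Compound (23 nL) or DMSO pinned into cell-free MEM with 10% FBS; blue fluorescence read at 405/460 nm excitation/emission, expressed as auto-fluorescence equivalency to triamterene.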

[7] = qHTS assay to test for compound auto fluorescence at 535 nm (green) in HepG2 cell free culture (AID 720686)
[8] = qHTS assay to test for compound auto fluorescence at 460 nm (blue) in HepG2 cells (AID 720687)
Procedure, shortened: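 Blue-channel autofluorescence (Ex/Em 405/460 nm, triamterene-equivalent) was measured after 1 hr compound exposure at 37 C, 5% CO2. Cells were HepG2, plated overnight at 37 C in MEM plus 10% FBS.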

[9] = target: Glucocorticoid receptor (Homo sapiens) (UniProt P04150); experiment: qHTS assay to identify small molecule agonists of the glucocorticoid receptor (GR) signaling pathway (AID 720691; active means well fitted activation curve with a large enough effect in the signal ratio in the repeat runs, not every such curve was filed as active; the % refers to the signal ratio); conditions: GR-bla HeLa, beta-lactamase reporter ratio, 18 h; activation: at 62.4 µM (top of the series)
Procedure, shortened: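 Agonist mode in a HeLa line carrying a GRE-controlled beta-lactamase reporter. Compounds act for 18 h at 37 C before a 2 h room-temperature FRET substrate step and fluorescence reading.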

[10] = target: Glucocorticoid receptor (Homo sapiens) (UniProt P04150); experiment: qHTS assay to identify small molecule antagonists of the glucocorticoid receptor (GR) signaling pathway (AID 720692; active means well fitted inhibition curve with a large enough effect in the signal ratio in the repeat runs, not every such curve was filed as active; the % refers to the signal ratio; further: potency means the concentration at half of the fitted maximal effect)
Procedure, shortened: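 Cells plated, rested 4 h at 37 C/5% CO2; compounds in DMSO pin-transferred; dexamethasone added to 5 nM final; 18 h at 37 C; B/G FRET substrate added, 2 h room temperature; fluorescence measured.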

[11] = qHTS assay to identify small molecule antagonists of the glucocorticoid receptor (GR) signaling pathway - cell viability counter screen (AID 720693); further: nearly all actives have a fitted effect of over 55% in size; further: potency means the concentration at half of the fitted maximal effect
[12] = qHTS assay for identifying genotoxic compounds that show differential cytotoxicity against isogenic chicken DT40 cell lines with known DNA damage response pathways - wild type cell line (AID 743012); further: nearly all actives have a fitted effect of over 60% in size; further: potency means the concentration at half of the fitted maximal effect
Procedure, shortened: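 Cells (DT40 wild type, 300/well) are treated with DMSO-dissolved compounds after a ~0.5 h pre-incubation and kept 40 h at 37 C/5% CO2. Viability is then measured by CellTiter-Glo luminescence following 30 min at room temperature.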

[13] = qHTS assay for identifying genotoxic compounds that show differential cytotoxicity against isogenic chicken DT40 cell lines with known DNA damage response pathways - Rev3 mutant cell line (AID 743014); further: nearly all actives have a fitted effect of over 55% in size; further: potency means the concentration at half of the fitted maximal effect
[14] = qHTS assay for identifying genotoxic compounds that show differential cytotoxicity against isogenic chicken DT40 cell lines with known DNA damage response pathways - Rad54/Ku70 mutant cell line (AID 743015); further: nearly all actives have a fitted effect of over 60% in size; further: potency means the concentration at half of the fitted maximal effect
[15] = qHTS assay to identify small molecule antagonists of the androgen receptor (AR) signaling pathway - cell viability counter screen (AID 743033; further: nearly all actives have a fitted effect of over 45% in size; further: potency means the concentration at half of the fitted maximal effect)
[16] = target: Androgen receptor (Homo sapiens) (UniProt P10275); experiment: qHTS assay to identify small molecule agonists of the androgen receptor (AR) signaling pathway using the MDA cell line (AID 743040; further: nearly all actives have a fitted effect of over 20% in size; further: potency means the concentration at half of the fitted maximal effect)
Procedure, shortened: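 After a 5 h incubation at 37C and 0% CO2, MDA-kb2 reporter cells were dosed with compounds in DMSO and kept 16 h under the same conditions. Luciferase activity was then read as luminescence with ONE-Glo.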

[17] = qHTS assay to identify small molecule antagonists of the androgen receptor (AR) signaling pathway using the MDA cell line - cell viability counter screen (AID 743041; further: nearly all actives have a fitted effect of over 45% in size; further: potency means the concentration at half of the fitted maximal effect)
Procedure, shortened: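 R1881-driven MDA-kb2 AR-luc cells, 3,000/well, were dosed with library compounds for 16 h; cell health came from CellTiter-Fluor fluorescence in the reporter wells.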

[18] = qHTS assay to identify small molecule antagonists of the thyroid receptor (TR) signaling pathway - cell viability counter screen (AID 743064); further: nearly all actives have a fitted effect of over 50% in size; further: potency means the concentration at half of the fitted maximal effect
Procedure, shortened: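 In rat pituitary GH3.TRE-Luc reporter cells co-exposed to compound and 1 nM T3 for 23.5 h, cytotoxicity was assessed with CellTiter-Fluor in the same wells, read by fluorescence.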

[19] = target: Androgen receptor (Homo sapiens) (UniProt P10275); experiment: qHTS assay to identify small molecule antagonists of the androgen receptor (AR) signaling pathway using the MDA cell line (AID 743042; further: nearly all actives have a fitted effect of over 55% in size; further: potency means the concentration at half of the fitted maximal effect)
Procedure, shortened: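 Antagonist mode: compounds plus R1881 agonist added to MDA-kb2 AR-luc cells, incubated 16 h at 37C. Luciferase reporter luminescence quantified, with multiplexed CellTiter-Fluor readout for cell viability.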

[20] = target: Androgen receptor (Homo sapiens) (UniProt P10275); experiment: qHTS assay to identify small molecule antagonists of the androgen receptor (AR) signaling pathway (AID 743035; active means well fitted inhibition curve with a large enough effect in the signal ratio in the repeat runs, not every such curve was filed as active; the % refers to the signal ratio; further: potency means the concentration at half of the fitted maximal effect)
Procedure, shortened: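 Antagonism is scored as loss of R1881-driven beta-lactamase reporter expression in HEK293 cells carrying the reporter under a UAS element, after 16 h co-treatment at 37C and a 2 h room-temperature FRET substrate read.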

Measured: Potency

Sequence of Glucocorticoid receptor (Homo sapiens) (P04150 whole entry, looked up): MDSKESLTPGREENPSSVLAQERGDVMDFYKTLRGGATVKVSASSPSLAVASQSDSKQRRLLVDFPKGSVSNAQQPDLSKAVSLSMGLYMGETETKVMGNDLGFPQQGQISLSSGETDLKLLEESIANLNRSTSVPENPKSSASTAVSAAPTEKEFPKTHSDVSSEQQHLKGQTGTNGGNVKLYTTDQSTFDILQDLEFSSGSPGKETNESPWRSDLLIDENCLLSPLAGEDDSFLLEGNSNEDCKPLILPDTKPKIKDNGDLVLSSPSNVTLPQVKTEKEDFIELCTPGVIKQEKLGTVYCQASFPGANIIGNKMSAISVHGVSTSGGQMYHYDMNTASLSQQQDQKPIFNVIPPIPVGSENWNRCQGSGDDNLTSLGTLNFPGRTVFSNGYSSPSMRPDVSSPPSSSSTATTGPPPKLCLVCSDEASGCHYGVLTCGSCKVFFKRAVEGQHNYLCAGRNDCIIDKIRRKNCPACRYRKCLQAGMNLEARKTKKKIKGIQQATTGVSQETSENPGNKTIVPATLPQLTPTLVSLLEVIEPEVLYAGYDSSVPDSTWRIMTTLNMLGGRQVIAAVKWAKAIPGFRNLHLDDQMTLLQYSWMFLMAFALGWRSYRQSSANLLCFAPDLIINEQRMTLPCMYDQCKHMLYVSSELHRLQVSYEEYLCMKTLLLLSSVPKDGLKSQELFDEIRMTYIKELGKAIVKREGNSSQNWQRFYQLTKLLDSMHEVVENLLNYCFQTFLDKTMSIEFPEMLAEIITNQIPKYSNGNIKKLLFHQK
Sequence of Androgen receptor (Homo sapiens) (P10275 whole entry, looked up): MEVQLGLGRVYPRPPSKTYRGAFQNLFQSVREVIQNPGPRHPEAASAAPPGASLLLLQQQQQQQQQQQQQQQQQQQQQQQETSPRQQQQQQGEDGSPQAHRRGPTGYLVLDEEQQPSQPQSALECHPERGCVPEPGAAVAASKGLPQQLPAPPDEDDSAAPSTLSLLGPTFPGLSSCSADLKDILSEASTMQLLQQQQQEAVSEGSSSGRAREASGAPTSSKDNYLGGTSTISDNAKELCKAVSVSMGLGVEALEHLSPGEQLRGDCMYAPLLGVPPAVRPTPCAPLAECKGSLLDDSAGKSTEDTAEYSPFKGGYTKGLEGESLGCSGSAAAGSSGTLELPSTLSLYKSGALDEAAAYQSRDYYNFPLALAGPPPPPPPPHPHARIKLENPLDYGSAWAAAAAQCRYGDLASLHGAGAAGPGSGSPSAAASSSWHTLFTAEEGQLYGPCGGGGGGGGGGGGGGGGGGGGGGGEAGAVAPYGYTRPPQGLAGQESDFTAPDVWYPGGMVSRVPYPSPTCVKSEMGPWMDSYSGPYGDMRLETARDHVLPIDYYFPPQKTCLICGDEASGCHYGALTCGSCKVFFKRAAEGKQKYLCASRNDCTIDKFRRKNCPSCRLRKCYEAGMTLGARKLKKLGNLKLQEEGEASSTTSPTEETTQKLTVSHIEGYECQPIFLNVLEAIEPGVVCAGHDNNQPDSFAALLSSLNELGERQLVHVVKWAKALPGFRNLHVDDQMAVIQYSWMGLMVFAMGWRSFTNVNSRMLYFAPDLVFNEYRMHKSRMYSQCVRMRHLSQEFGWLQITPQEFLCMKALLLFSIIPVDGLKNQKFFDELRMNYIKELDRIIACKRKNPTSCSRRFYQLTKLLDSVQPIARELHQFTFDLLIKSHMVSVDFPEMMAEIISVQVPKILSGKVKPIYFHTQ

NC(=O)C(=O)N/N=C/c1ccc([N+](=O)[O-])o1
active: [12] 10.6 µM | [13] 11.9 µM | [14] 16.8 µM | [18] 26.6 µM
not listed: [19] | [20]
inactive: all other assays above

CCN(CC)CCOC(=O)C1(C2CCCCC2)CCCCC1
active: [12] 26.6 µM | [13] 21.1 µM | [14] 23.7 µM | [18] 26.6 µM
not listed: [15] | [16] | [17] | [20]
inactive: all other assays above

CCCCCCC(C)Nc1ccc(Nc2ccccc2)cc1 (stereo not given)
active: [10] 43.6 µM | [11] 49 µM | [12] 17.2 µM | [13] 15.4 µM | [14] 17.2 µM | [18] 61.1 µM
not listed: [9] | [15] | [16] | [19] | [20]
inactive: all other assays above

Oc1ccc(-c2ccccc2)c(Cl)c1
active: [13] 30.6 µM | [14] 30.6 µM | [16] 68.6 µM
not listed: [9] | [15] | [20]
inactive: all other assays above

O=C1NC2CCCCN2C12CCN(CCCN1c3ccccc3CCc3ccc(Cl)cc31)CC2 (stereo not given)
active: [10] 23.9 µM | [12] 9.44 µM | [13] 13.3 µM | [14] 13.3 µM | [18] 6.68 µM
not listed: [11] | [15] | [16] | [17] | [19] | [20]
inactive: all other assays above

CCCCCCCC/C=C/CCCOC(C)=O
not listed: [10] | [13] | [16] | [19] | [20]
inactive: all other assays above

O=Cc1ccc(F)cc1
active: [13] 19.3 µM | [14] 19.3 µM
not listed: [11] | [12] | [16]
inactive: all other assays above

Cc1c(-c2ccc(O)cc2)n(Cc2ccc(OCCN3CCCCCC3)cc2)c2ccc(O)cc12
active: [12] 11.9 µM | [13] 13.3 µM | [14] 13.3 µM | [18] 9.44 µM
inactive: [1] | [2] | [3] | [4] | [5] | [6] | [7] | [8] | [11]

CCCCCCOc1ccc(O)cc1
active: [12] 6.11 µM | [13] 5.45 µM | [14] 7.7 µM | [20] 24.5 µM | [18] 12.2 µM
not listed: [9] | [10] | [15] | [16]
inactive: all other assays above

SCCCCCCCCS
active: [12] 68.6 µM | [14] 54.5 µM
not listed: [9] | [10] | [13] | [16] | [19] | [20]
inactive: all other assays above

CCCCCCCCCCCCN(CCO)CCO
active: [11] 34.5 µM | [13] 0.172 µM | [14] 0.609 µM | [15] 43.5 µM | [17] 19.3 µM | [19] 15.3 µM | [18] 17.2 µM
not listed: [9] | [10] | [12] | [16] | [20]
inactive: all other assays above

CCCCCCCC/C=C\CCCCCCCC(=O)NCc1ccc(O)c(OC)c1
active: [11] 21.3 µM | [12] 13.3 µM | [14] 18.8 µM | [18] 6.68 µM
not listed: [9] | [10] | [13] | [16] | [19] | [20]
inactive: all other assays above

CC(=O)Nc1ccc(O)cc1
not listed: [9] | [10] | [16] | [19] | [20]
inactive: all other assays above

CC1(C)C(=O)N(Br)C(=O)N1Br
not listed: [9] | [12] | [13] | [14]
inactive: all other assays above
